Assay outcomes from PubChem.
Only some compounds are listed: those with a hit (about 4.2% of all), similar ones and a draw of the others.
TIM10 inh – growth inhibitors of TIM10 yeast strain. S. cerevisiae TIM10 strain growth, BacTiter-Glo luminescence, 24 h. inhibition, % at 10 µM. hit rate 1.4% among 330,000;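 active = inhibition of 40% or more at the single tested concentration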;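 note: wild-type TIM10 isogenic control strain grown at permissive 25 °C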
NALP1 yeast inh – inhibitors of NALP1 inflammasome in yeast; S. cerevisiae NALP1/ASC/caspase-1 growth, X-gal OD620, 72 h; inhibition, % at 10 µM; hit rate 0.61% among 280,000; in the data active = inhibition mostly above about 24%, no sharp cut-off; inactive = mostly below about 32%
tim10-1 inh – inhibits growth of tim10-1 mutant yeast. inhibition, % at 20 µM. S. cerevisiae tim10-1 ts strain growth, BacTiter-Glo, 24 h. hit rate 2.2% among 330,000. AID 463190;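 active = inhibition of at least 40%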;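 note: mutant grown at 25 °C; 0% = DMSO wells with yeast and 100% = wells holding no yeast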
tim23-1 inh – inhibits growth of tim23-1 mutant yeast; S. cerevisiae tim23-1 growth, BacTiter-Glo luminescence, 24 h; inhibition, % at 20 µM; hit rate 1.3% among 330,000; AID 463212;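 active = growth inhibition of the mutant yeast at or above 50%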;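 note: temperature-sensitive mutant grown at 25 °C; plate controls were DMSO-treated mutant yeast for no effect and medium wells lacking yeast for full effect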
V-ATPase pHluor – alters yeast V-ATPase proton transport | S. cerevisiae, pHLuorin cytosolic pH fluorescence | response, % at 10 µM | hit rate 0.37% among 350,000 | AID 504577; in the data active = response mostly above about 7.3%, no sharp cut-off; inactive = mostly below about 5.4%; note: actives read high
NLRP3 yeast inh – blocks the NALP3 inflammasome reconstituted in yeast; hit rate 0.39% among 330,000; inhibition, % at 10 µM; AID 2825; Yeast reconstituted NLRP3/ASC/caspase-1, beta-gal luminescence, 24 h;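 active = inhibition of 50% or more; inactive = inhibition below 50%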;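 note: plate controls were induced DMSO wells for no effect and uninduced yeast grown without galactose for full effect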
Numbers without * were called inactive; / = no result given.

SMILES | TIM10 inh | NALP1 yeast inh | tim10-1 inh | tim23-1 inh | V-ATPase pHluor | NLRP3 yeast inh
O=C(c1ccc([N+](=O)[O-])cc1)N(Cc1ccc(Br)cc1)N1C(=O)CCCC1=O | 19 | 34* | 22 | 10 | -2 | 6
COc1ccc(Nc2nc(-c3ccncc3)nc3ccccc23)cc1 | 26 | 37* | 26 | 29 | 0 | 11
O=C1NC(=S)S/C1=C\C=C\c1ccc([N+](=O)[O-])o1 | / | / | / | / | 54* | /
O=C(CSc1ccccc1)Nc1nc2ccccc2[nH]1 | 15 | 25 | -8 | 5 | 32* | 5
CCCCN(C(=O)c1ccc2c(c1)OCO2)c1c(N)n(CC(C)C)c(=O)[nH]c1=O | 12 | / | 20 | 47 | -3 | 13
COc1ccc(CCN(C)C(=O)C(CCSC)NC(=O)c2ccco2)cc1OC (configuration not stated) | 0 | / | 17 | 3 | 0 | 9
N#CC1=C(N)SC(N)=C(C#N)C1Cc1ccccc1 | 7 | -9 | 29 | 19 | 5 | 1
Cc1cccc(N2C(=O)CC(Sc3nnc(C)s3)C2=O)c1 (configuration not stated) | 39 | 35* | 36 | 42 | 3 | 20
O=C(CCc1nc2cccnc2n1Cc1ccccc1)N1CCOCC1 | 6 | 36* | -3 | 16 | -2 | -2
COc1ccc(Cn2nnnc2CN2CCc3ccccc3C2)cc1 | 5 | 27* | 17 | 27 | -3 | 14
Cc1c(C(=O)N2CCCCC2)c(S(=O)(=O)NCCc2ccc(Cl)cc2)c(C)n1C | 8 | 14 | 29 | 14 | 2 | 11
COCCNC(=S)N1CCc2cc(OC)c(OC)cc2C1c1cccs1 (configuration not stated) | -2 | 24* | 18 | 16 | -1 | -6
CCOc1cc([N+](=O)[O-])c2nc(N)sc2c1 | 12 | / | -4 | 15 | 1 | 20
CCC(=O)N1CCc2cc(S(=O)(=O)CCC(=O)N3CCN(c4ccc(C(C)=O)cc4)CC3)ccc21 | -7 | 13 | 15 | 7 | 5 | 9
O=S1(=O)N[C@@H](c2ccccc2)COc2cc(Br)ccc21 | / | / | / | / | -4 | /
COc1cc(OC)cc(C(=O)Nc2cccc(NC(C)=O)c2)c1 | -12 | -17 | -2 | 7 | 2 | 10
CCC(C)NS(=O)(=O)c1ccc(S(=O)(=O)N(CC(=O)Nc2ccccc2)Cc2ccco2)cc1 (configuration not stated) | -2 | 42* | -11 | 1 | 1 | 14
CCCCNC(=O)NC1(C(F)(F)F)Oc2ccccc2O1 | 11 | 37* | 8 | 19 | 0 | 5
CC(=O)Nc1cccc(-c2nc3ccc(NC(C)=O)cc3s2)c1 | 5 | -3 | 4 | 4 | 0 | 13
CCC(CC(C)(C)O)C(=O)NNC(=S)Nc1ccccc1 (configuration not stated) | 9 | 33* | 8 | 6 | 2 | 2
Cc1ccnc(-n2c(CCN3C(=O)c4ccccc4C3=O)nc3ccccc3c2=O)c1 | 18 | -2 | 27 | 30 | -1 | -4
Cc1ccc(OCCN2CCN(c3nc(NCc4ccco4)c4ccccc4n3)CC2)cc1 | 13 | 73* | 3 | -41 | 0 | 31
COC(=O)C1=C(C)NC(=S)NC1c1ccc(-c2cc(Cl)ccc2Cl)o1 (configuration not stated) | 9 | / | 25 | 16 | 1 | 7
COc1ccc(N2CCN(C3=CC(=O)N(c4cccc(Cl)c4)C3=O)CC2)cc1 | -38 | 24* | 18 | 7 | 5 | 20
O=C(Nc1ccc(F)c([N+](=O)[O-])c1)c1ccc2c(c1)C(=O)OC2=O | / | -6 | / | / | / | /
SMILES | TIM10 inh | NALP1 yeast inh | tim10-1 inh | tim23-1 inh | V-ATPase pHluor | NLRP3 yeast inh
CCn1c(CN2CCN(C(c3ccccc3)c3ccccc3)CC2)nc2c1c(=O)n(C)c(=O)n2C | -9 | 18 | 11 | 15 | 1 | 5
CCc1ccc(NC(=O)CSc2nc3ccccc3nc2N2CCCC2)cc1 | -4 | 7 | -4 | 9 | 2 | 6
Cc1cc(N2CCN(C)CC2)nc2ccc(NC(=O)c3ccc(Br)o3)cc12 | -5 | 38* | -7 | -6 | 1 | 3
CC(C)C(C(=O)Nc1nccs1)N1C(=O)c2ccccc2C1=O (configuration not stated) | -5 | 28* | 7 | 7 | -4 | 12
CCN(C[C@H]1N[C@@](CC)(C(=O)OC)[C@H]2C(=O)N(Cc3ccccc3)C(=O)[C@@H]12)C(=O)Nc1ccc(Cl)cc1 | -2 | / | 3 | 9 | 2 | 6
Cn1c(O)c(N=NC(=O)CNC(=O)/C=C/c2ccccc2)c2ccccc21 | 5 | 37* | 32 | 19 | 1 | -3
COC(=O)c1cccc(-n2nnnc2SCC(=O)Nc2nc3c(s2)CCCC3)c1 | 2 | 6 | -1 | 0 | 24* | -26
CN(C)c1ccc(/C=C(\C#N)C(=O)c2ccccc2)cc1 | / | 37* | / | / | 0 | /
COc1ccc(NC(=O)CNC(=O)C2CCCCC2)cc1OC | -5 | / | 2 | -2 | 0 | -6
O=C1c2ccsc2SCCN1Cc1c(Cl)cccc1Cl | 26 | 54 | 28 | 45 | 1 | 19
Cn1c(C(=O)N2CCCC(C(=O)NCCN3CCOCC3)C2)cc2sccc21 (configuration not stated) | -3 | 30* | -9 | -1 | -5 | 15
COc1cc(C(=O)N[C@H](C(=O)NC(C)C23CC4CC(CC(C4)C2)C3)C(C)C)cc(OC)c1OC (some centres not stated) | 9 | 41* | 17 | 16 | -1 | -5
Cc1ccc(CNC(=O)CCS(=O)(=O)c2ccc(Br)s2)cc1 | 12 | 43* | 18 | 5 | 3 | 8
COc1ccccc1C(NC(C)=O)c1cc(Cl)c2cccnc2c1O (configuration not stated) | 17 | 21 | 31 | 36 | -3 | 15
Cc1ccc2nc(C)cc(Nc3ccc4c(c3)OCCO4)c2c1 | 21 | 33* | 22 | 19 | -2 | 11
C=CCOc1ccc(C2/C(=C(\O)c3ccc4c(c3)OCCO4)C(=O)C(=O)N2CCCN2CCOCC2)cc1 (configuration not stated) | 3 | 0 | 3 | 8 | -8 | 14
Cc1cccc(NC(=S)N2CCC(NC(=O)c3ccco3)CC2)c1 | 4 | -9 | -9 | 3 | -1 | 13
O=C(CC1CCCC1)Nc1ccc(Cl)c(S(=O)(=O)N2CCOCC2)c1 | 6 | / | 20 | 22 | 0 | 8
CN(C(=O)CSCC(=O)Nc1ccc(Cl)cc1)C1CCCCC1 | 0 | / | 3 | 14 | 7 | 14
CSc1ccc(CN2CCC(CO)(Cc3ccc(Cl)cc3)CC2)cc1 | -26 | 28* | -43 | 10 | -5 | 31
Cc1cccc(N2CN(Cc3cccnc3)CNC2=S)c1 | 15 | 30 | 3 | 9 | 16* | 12
COc1ccc(S(=O)(=O)NCC2CCCN(Cc3ccc(C)o3)C2)cc1 (configuration not stated) | -14 | 33* | -7 | 3 | 5 | -9
COCCNC(=S)N/N=C/c1ccc([N+](=O)[O-])cc1 | -28 | -4 | 17 | -10 | 0 | -5
